This is one part of a sample in which hits are shown more often than they occur.
Pf Dd2 growth – inhibitors of Plasmodium falciparum Dd2 growth. 120,000 compounds, 4.3% hits. P. falciparum Dd2 growth, SYBR Green, 72 h. Potency, µM (top dose mostly 28.9 µM), actives largely listed as inhibitors; active means well fitted inhibition curve with a large enough effect; further: nearly all actives have a fitted effect of over 65% in size
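Infected erythrocytes (Dd2, 0.3% parasitemia, 2.5% hematocrit final) are added to compound in RPMI-1640/Albumax II medium, grown 72 h at 37C in low oxygen, then lysed with saponin/Triton-X containing SYBR Green and read by fluorescence.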
Hits are given with their value; - = inactive; [ ] = another dose, or the depositor's remark.

SMILES	Pf Dd2 growth
CCOC(=O)C1CCCN(S(=O)(=O)c2cc3c4c(c2)CC(=O)N4CCC3)C1 (centres undefined)	-
COc1ccc(NC(=O)c2sc3nc(C(F)(F)F)cc(C)c3c2N)cc1OC	-
CCOC(=O)N1CCN(Cc2nc3cc(NC(=O)c4cccc(C)c4)ccc3n2C(C)C)CC1	6.31µM
CCCCN1C(=O)c2ccccc2C(C(=O)NCc2ccncc2)C12CCCCC2 (centres undefined)	-
CCOc1cc(=O)n2c(c1C(=O)Nc1cc(Cl)ccc1C)CCCC2	-
CCc1ccc(C2c3c(-c4ccccc4)n[nH]c3C(=O)N2c2ccc(C(=O)O)cc2)cc1 (centres undefined)	-
Cc1c(Cl)cccc1NC(=O)c1ccc(C(=O)Nc2cccc(Cl)c2C)cc1	-
CCN1c2cc(C(=O)Nc3ccc(F)cc3F)ccc2C(=O)N2CCCCCC21 (centres undefined)	-
COCC(c1ccccn1)N(C)C(=O)c1cc(S(N)(=O)=O)ccc1F (centres undefined)	-
CN(Cc1cccc(-c2nn[nH]n2)c1)C(=O)C1CCCN(CC(N)=O)C1 (centres undefined)	-
COc1cc2c(cc1Oc1ccccc1)NC(=O)C21CCN(CCC(C)C)CC1	6.3µM
Cc1noc(C)c1CCC(=O)N1CCC(C2CCN(S(C)(=O)=O)CC2)C1 (centres undefined)	-
Cc1ccccc1C(=O)Nc1nnc(S(=O)(=O)N2c3ccccc3CC2C)s1 (centres undefined)	-
COc1ccc(N2CCN(C(CNC(=O)CC(C)C)c3ccc4c(c3)OCO4)CC2)cc1 (centres undefined)	5.62µM
CC(C)c1ccc(NC(=O)OC[C@H]2C[C@@H]3CCN2C[C@@H]3c2cc(C3CCCCC3)nn2C)cc1	-
Cc1ccc(CN2CC[C@@H]3[C@H]2C(=O)NC[C@H](CCC(=O)NCc2ccc(F)cc2)N3C)cc1	-
Cc1ccc(CNC(=O)Cn2c(=O)n(Cc3ccccc3)c(=O)c3sc4ccccc4c32)cc1	-
CC(C)n1cc2cc(C(=O)NCc3cccnc3)sc2c1	-
CN(C)c1ccc(C(=O)NC[C@H]2O[C@@H](CO)[C@@H](O)[C@H]2N2CCN(c3ccccc3)CC2)cc1	-
O=C(NC1CCCCC1)N1Cc2[nH]cnc2C[C@H]1c1nc(-c2ccc3ccccc3c2)no1	-
Cc1nc(-c2ccc(C(F)(F)F)cc2)cc([C@H]2CN3CC[C@H]2C[C@@H]3CNS(C)(=O)=O)n1	-
Cc1cccc(NC(=O)C(=O)NCC(c2ccc3c(c2)OCO3)N2CCN(C)CC2)c1C (centres undefined)	-
COc1ccc(-c2cc3ccc(O)c(CN4CCCC(C)C4)c3oc2=O)cc1 (centres undefined)	1µM
O=C(Nc1ccc(Cl)cc1)c1cc(S(=O)(=O)N2CCc3ccccc32)ccc1F	-
CCN1CCC2(Cc3ccccc3CN(C(=O)Cc3ccc(OC)cc3)C2)C1 (centres undefined)	8.9µM
SMILES	Pf Dd2 growth
CN(C(=O)CN1CCC2(CC1)C(C(=O)O)CC(=O)N2C)c1ccccc1 (centres undefined)	-
NC(=O)CN1CCC(C(=O)NCc2cn3cccnc3n2)CC1	-
CCOC(=O)c1ccc(N2C(=O)c3n[nH]c(-c4cccs4)c3C2c2ccc(C(C)(C)C)cc2)cc1 (centres undefined)	7.08µM
O=C(c1ccccn1)N1CCC(N2CC(OCC3CC3)C23CCOCC3)CC1 (centres undefined)	-
CCCN1CCc2[nH]cnc2C12CCN(C(=O)c1ccc(CC)s1)CC2	-
Cn1nc(-c2cccs2)cc1[C@H]1CN2CC[C@H]1C[C@@H]2CNS(=O)(=O)c1ccccc1	-
COc1ccc(S(=O)(=O)NCC2CCCN(Cc3ccc(-c4ccco4)cc3)C2)cc1 (centres undefined)	-
Cc1cc(F)ccc1OC1CN(C(=O)c2ccccn2)C1	-
CN(Cc1ccccc1)Cc1cn(C[C@H]2CC3CCN2C[C@@H]3C(=O)NCc2ccccc2)nn1 (some centres undefined)	-
COc1ccccc1NC(=O)c1sc2cccc(Cl)c2c1Cl	-
CC(C)Nc1ccc2nnc(C3CCC3)n2n1	-
O=C(Cn1nc2c(cc1=O)CCCC2)NCCN1CCOCC1	-
COc1ccccc1C(=O)NCc1ccc2c(c1)CCN2C(=O)c1cccc(C)c1	-
COC1CCC12CCN(C(=O)c1ccnn1C)CC2 (centres undefined)	-
COc1ccc(CC(=O)N2CCn3c(nnc3-c3ccc(OC)cc3)C2)cc1	-
COc1ccc(OC)c(NC(=O)c2c(NCc3ccc(OC)c(OC)c3)sc3c2CCC(C)C3)c1 (centres undefined)	5.62µM
Cc1ccc(N2C(=O)N(Cc3cccc(Cl)c3)c3ccccc3S2(=O)=O)cc1	-
COc1cc(=O)n2c(c1C(=O)NC1CCCCCC1)CCCC2	-
Cc1cc(Br)ccc1NC(=O)C1CCN(S(=O)(=O)c2ccc(Br)s2)CC1	-
COc1ccc(-c2cc3ccc(O)c(CN4CCCC4)c3oc2=O)cc1OC	3.98µM
CC(C)c1nc2nccc(-c3cccs3)n2n1	-
Cc1ccc(-c2noc([C@@H]3Cc4nc[nH]c4CN3C(=O)c3ccc(F)cc3)n2)cc1	-
Cn1nc(-c2ccc(F)cc2)cc1[C@H]1CN2CC[C@H]1C[C@@H]2CNC(=O)c1cccs1	12.6µM
COc1cc2c(cc1OCc1ccccc1)NC(=O)C21CCN(Cc2ccncc2)CC1	13µM
COc1ccc(NC(=O)C2(Cc3ccccc3)CCCCC(=O)N2)c(OC)c1 (centres undefined)	-
SMILES	Pf Dd2 growth
O=C1N[C@H](CCC(=O)N2CCC(c3nc4ccccc4[nH]3)CC2)C(=O)Nc2ccccc21	-
CC(C)CCN1CCC2(C1)C(=NC1CCCC1)NC(=O)N2c1cc(F)cc(F)c1 (centres undefined)	8.9µM
COc1ccc(NC(=O)Cn2nnc3sc4c(c3c2=O)CCC(C)C4)c(OC)c1 (centres undefined)	-
N#Cc1cccc(CN2Cc3[nH]cnc3C[C@H]2c2nc(-c3ccccc3)no2)c1	-
CC(=O)N1CCCC2(C1)C(=NC1CCCC1)NC(=O)N2c1cc(F)cc(F)c1 (centres undefined)	-
O=C(NCc1cccs1)C1=NO[C@@H]2CN(c3cccnc3)C[C@H]12	-
COc1ccc(C)cc1NC(=O)C[C@H]1NC(=O)c2ccccc2NC1=O	-
O=C(c1ccc2[nH]ccc2c1)N1CC[C@@H]2COCCN(Cc3cccnc3)[C@@H]2C1	-
CCN1C(=O)C2(CCN(S(=O)(=O)c3ccc(Cl)c(C)c3)CC2)c2ccccc21	-
CCOC(=O)c1cnc2ccc(OC)cc2c1Nc1cccc(C(C)=O)c1	-
O=C([C@H]1C[C@@H](F)CN1S(=O)(=O)c1ccc(C(F)(F)F)cc1)N1CCOCC1	-
CCC[C@H]1CN(C(C)=O)C[C@@H]1NC(=O)c1ccc(N2CCCC2=O)cc1	-
COc1ccc(-c2nc3nc(C)cc(Nc4cccc(C(F)(F)F)c4)n3n2)cc1	-
CCOc1ccc(-c2nonc2NC(=O)c2ccco2)cc1OCC	2.5µM
CN(Cc1ccc(-c2ccccc2)cc1)C(=O)Cc1ccc(F)cc1	-
CC(C)C1=NOC2(CCN([S+](=O)([O-])c3cccs3)C2)C1 (centres undefined)	-
COc1ccc(-c2cc([C@H]3CN4CC[C@H]3C[C@@H]4CN)nc(C)n2)cc1OC	11.2µM
COc1ccc(C(=O)N2C(C(=O)NC3CC3)COC23CCN(C(=O)c2ccccc2C)CC3)cc1 (centres undefined)	-
COc1ccc(Cc2nc3nccc(-c4ccccn4)n3n2)cc1	-
Cc1cccc(NC(=O)CC2Nc3cccc4cccc(c34)NC2=O)c1 (centres undefined)	-
COc1ccc(S(=O)(=O)N2CC[C@H](CNC(C)=O)[C@H](N(C)C)C2)cc1	-

Bioassay records from PubChem.
